# Test results reported in PubChem BioAssay (EPA / NIEHS).
# Inconclusive results are not listed. A structure can be active in one record and inactive in another. Activity calls are given as the source filed them. The calls were made as follows, unless noted: active = hit-call score of the fitted dose curve at least 0.9, where 1 is the maximum; inactive = score below 0.9.
# Tests used:
# [1] = target: human Thyroid Receptor alpha (THRa1), THRA (gene 7067) (UniProt P10827); assay: ATG_THRa1_TRANS: Attagene TRANS-FACTORIAL HepG2 Assay for human Thyroid Receptor alpha (THRa1) (AID 2283014; active = hit-call score of the fitted dose curve at least 0.9, where 1 is the maximum)
# human Thyroid Receptor alpha (THRa1), THRA (gene 7067), sequence (P10827 whole entry, looked up, the tested form may be a part): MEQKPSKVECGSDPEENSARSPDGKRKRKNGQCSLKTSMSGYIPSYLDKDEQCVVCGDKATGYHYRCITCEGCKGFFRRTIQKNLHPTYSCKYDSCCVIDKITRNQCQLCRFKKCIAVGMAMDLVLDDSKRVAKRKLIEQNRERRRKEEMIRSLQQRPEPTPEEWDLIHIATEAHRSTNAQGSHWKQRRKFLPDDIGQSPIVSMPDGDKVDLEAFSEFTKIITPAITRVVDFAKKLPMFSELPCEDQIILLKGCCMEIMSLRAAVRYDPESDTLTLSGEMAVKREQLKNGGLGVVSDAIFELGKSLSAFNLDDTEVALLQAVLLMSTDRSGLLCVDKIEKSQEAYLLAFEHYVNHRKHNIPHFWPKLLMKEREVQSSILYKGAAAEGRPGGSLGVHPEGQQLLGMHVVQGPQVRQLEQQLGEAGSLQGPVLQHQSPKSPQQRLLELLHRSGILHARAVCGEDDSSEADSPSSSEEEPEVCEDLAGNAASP
# Method in brief: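 Measured here is mRNA from a GAL4-UAS reporter in transfected HepG2 cells carrying a Gal4-fused receptor, 24 h post-dose. DMSO served as negative control and baseline.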
# [2] = read-out: E-selectin (Homo sapiens) (UniProt P16581); assay: BSK_3C_Eselectin: BioMAP Diversity Plus: 3C Assay for Eselectin Biomarker Activity (AID 2283015); settings: primary human endothelial cells (HUVEC); actives raise or lower the signal;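 as to outcome: cell surface E-selectin protein quantified by ELISA 24 h after dosing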
# Method in brief: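 Endpoint derived by bidirectional fitting against DMSO vehicle; signal is ELISA-detected E-selectin from primary HUVEC at 24 h post-dosing, with parallel SRB staining (0.1% SRB, 560 nm) flagging cytotoxicity.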
# [3] = read-out: Interleukin-1 alpha (IL1a), IL1A (gene 3552); assay: BSK_BE3C_IL1a: BioMAP Diversity Plus: BE3C Assay for Interleukin-1 alpha (IL1a) Biomarker Activity (AID 2283016); settings: primary human bronchial epithelial cells; actives raise or lower the signal
# Method in brief: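 ELISA read-out of IL-1a from human lung bronchial epithelial primary cells, 24 h post-dose. Gain or loss of signal fitted relative to DMSO negative control.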
# [4] = read-out: Monocyte Chemoattractant Protein-1 (MCP1), CCL2 (gene 6347); assay: BSK_3C_MCP1: BioMAP Diversity Plus: 3C Assay for Monocyte Chemoattractant Protein-1 (MCP1) Biomarker Activity (AID 2283017); settings: primary human endothelial cells (HUVEC); actives raise or lower the signal
# Method in brief: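 Using human vascular primary endothelium, researchers measured MCP-1 by ELISA 24 h after treatment, with DMSO serving as negative control for bidirectional fitting.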
# [5] = read-out: Monocyte Chemoattractant Protein-1 (MCP1), CCL2 (gene 6347); assay: BSK_4H_MCP1: BioMAP Diversity Plus: 4H Assay for Monocyte Chemoattractant Protein-1 (MCP1) Biomarker Activity (AID 2283018); settings: primary human endothelial cells (HUVEC); actives raise or lower the signal
# Method in brief: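 HUVEC primary cells, 24 h post-dose, MCP-1 by ELISA. Gain or loss of signal fitted bidirectionally vs DMSO baseline. Cytotoxicity: SRB stain (0.1% after 10% TCA fixation), read 560 nm, parallel cultures.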
# [6] = read-out: Human Leukocyte Antigen - DR isotype (HLADR), HLA-DRA (gene 3122); assay: BSK_3C_HLADR: BioMAP Diversity Plus: 3C Assay for Human Leukocyte Antigen - DR isotype (HLADR) Biomarker Activity (AID 2283019); settings: primary human endothelial cells (HUVEC); actives raise or lower the signal;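 as to outcome: ELISA of cell-surface HLA-DR on HUVEC 24 h after dosing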
# Method in brief: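 Compound added to primary HUVEC cultures, 24 h incubation, then HLA-DR determined by ELISA; endpoint derived by bidirectional fitting relative to DMSO negative control.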
# [7] = read-out: Interleukin-8 (IL8), CXCL8 (gene 3576); assay: BSK_3C_IL8: BioMAP Diversity Plus: 3C Assay for Interleukin-8 (IL8) Biomarker Activity (AID 2283020); settings: primary human endothelial cells (HUVEC); actives raise or lower the signal
# Method in brief: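 HUVEC, 3C stimulation; 24 h compound exposure; IL-8 read by ELISA; gain or loss of signal fitted relative to DMSO control.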
# [8] = read-out: Monokine induced gamma interferon (MIG), CXCL9 (gene 4283); assay: BSK_3C_MIG: BioMAP Diversity Plus: 3C Assay for Monokine induced gamma interferon (MIG) Biomarker Activity (AID 2283021); settings: primary human endothelial cells (HUVEC); actives raise or lower the signal;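 as to AC50: MIG protein level measured by immunoassay in the treated endothelial cultures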
# Method in brief: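 HUVEC, 3C system; 24 h chemical exposure; MIG by ELISA; bidirectional fit vs DMSO baseline.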
# [9] = target: human Retinoid X Receptor beta (RXRb), RXRB (gene 6257) (UniProt P28702); assay: ATG_RXRb_TRANS: Attagene TRANS-FACTORIAL HepG2 Assay for human Retinoid X Receptor beta (RXRb) (AID 2283013; active = hit-call score of the fitted dose curve at least 0.9, where 1 is the maximum)
# human Retinoid X Receptor beta (RXRb), RXRB (gene 6257), sequence (P28702 whole entry, looked up, the tested form may be a part): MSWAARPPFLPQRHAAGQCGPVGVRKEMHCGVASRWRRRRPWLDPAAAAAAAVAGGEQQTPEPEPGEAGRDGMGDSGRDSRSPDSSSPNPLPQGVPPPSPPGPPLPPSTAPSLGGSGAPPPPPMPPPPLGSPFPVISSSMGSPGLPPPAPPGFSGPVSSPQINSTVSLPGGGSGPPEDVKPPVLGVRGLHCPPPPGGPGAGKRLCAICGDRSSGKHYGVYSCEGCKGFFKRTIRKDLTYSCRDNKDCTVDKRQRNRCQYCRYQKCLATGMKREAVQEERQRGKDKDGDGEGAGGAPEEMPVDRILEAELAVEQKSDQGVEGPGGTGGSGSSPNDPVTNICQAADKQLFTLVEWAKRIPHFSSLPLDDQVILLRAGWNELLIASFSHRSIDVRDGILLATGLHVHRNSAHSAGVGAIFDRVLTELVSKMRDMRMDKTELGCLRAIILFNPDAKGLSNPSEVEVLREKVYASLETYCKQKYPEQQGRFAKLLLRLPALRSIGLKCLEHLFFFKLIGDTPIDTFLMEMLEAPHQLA
# Method in brief: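 Read-out: reporter mRNA induction via RT-PCR plus capillary electrophoresis fluorescence, analysed as signal increase relative to DMSO. Cells were human HepG2, transiently transfected with GAL4-UAS reporter constructs and chimeric receptor-Gal4 fusions, dosed for 24 h.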
# [10] = target: human Vitamin D Receptor (VDR), VDR (gene 7421) (UniProt P11473); assay: ATG_VDR_TRANS: Attagene TRANS-FACTORIAL HepG2 Assay for human Vitamin D Receptor (VDR) (AID 2283022; active = hit-call score of the fitted dose curve at least 0.9, where 1 is the maximum)
# human Vitamin D Receptor (VDR), VDR (gene 7421), sequence (P11473 whole entry, looked up): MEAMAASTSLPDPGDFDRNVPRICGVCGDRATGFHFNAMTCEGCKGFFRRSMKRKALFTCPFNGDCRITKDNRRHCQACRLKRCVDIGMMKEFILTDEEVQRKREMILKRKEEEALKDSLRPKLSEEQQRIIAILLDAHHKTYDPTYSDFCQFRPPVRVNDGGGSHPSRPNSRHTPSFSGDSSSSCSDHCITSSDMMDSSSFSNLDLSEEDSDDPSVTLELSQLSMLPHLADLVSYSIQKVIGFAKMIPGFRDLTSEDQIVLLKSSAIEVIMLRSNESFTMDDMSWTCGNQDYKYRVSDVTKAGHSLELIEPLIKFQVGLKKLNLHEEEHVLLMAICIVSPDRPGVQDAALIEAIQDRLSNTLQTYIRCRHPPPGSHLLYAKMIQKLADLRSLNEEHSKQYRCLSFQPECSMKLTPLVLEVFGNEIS
# Method in brief: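 Multiplexed TRANS reporter in HepG2; 24 h treatment; reporter mRNA by RT-PCR plus capillary electrophoresis; upregulation scored relative to DMSO.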
# E-selectin (Homo sapiens), sequence (P16581 whole entry, looked up): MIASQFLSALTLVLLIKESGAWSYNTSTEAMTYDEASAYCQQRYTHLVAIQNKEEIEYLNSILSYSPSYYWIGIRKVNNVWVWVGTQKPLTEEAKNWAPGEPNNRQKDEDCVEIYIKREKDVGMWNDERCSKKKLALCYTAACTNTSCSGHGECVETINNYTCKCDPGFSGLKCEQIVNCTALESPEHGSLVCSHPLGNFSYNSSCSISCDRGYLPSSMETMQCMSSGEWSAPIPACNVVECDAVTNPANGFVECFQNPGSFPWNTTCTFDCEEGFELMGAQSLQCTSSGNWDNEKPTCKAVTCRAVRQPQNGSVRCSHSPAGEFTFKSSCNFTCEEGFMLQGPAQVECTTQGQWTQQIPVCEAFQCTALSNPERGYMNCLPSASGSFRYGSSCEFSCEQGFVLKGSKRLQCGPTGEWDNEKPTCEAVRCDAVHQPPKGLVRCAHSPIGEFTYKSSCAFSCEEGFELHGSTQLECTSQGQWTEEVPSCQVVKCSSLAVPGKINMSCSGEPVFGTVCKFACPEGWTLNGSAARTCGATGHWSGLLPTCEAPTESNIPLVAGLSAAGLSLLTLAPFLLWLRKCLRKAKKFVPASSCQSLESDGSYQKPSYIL
structure (smiles),measurement,setting,value
S=C([S-])NCCNC(=S)[S-].[Mn+2],outcome,[1],inactive
same,outcome,[2],inactive
same,outcome,[3],inactive
same,outcome,[4],inactive
same,outcome,[5],inactive
same,AC50,[6],29.7 µM (active)
same,outcome,[7],inactive
same,outcome,[8],inactive
COc1nc(C)nc(NC(=O)NS(=O)(=O)c2ccccc2OCCCl)n1,outcome,[9],inactive
same,outcome,[2],inactive
same,outcome,[3],inactive
same,outcome,[4],inactive
same,outcome,[5],inactive
same,outcome,[6],inactive
same,outcome,[7],inactive
same,outcome,[8],inactive
same,outcome,[10],inactive
CCCCC(CC)COC(=O)c1ccccc1C(=O)O (centres undefined),outcome,[1],inactive
same,outcome,[2],inactive
same,outcome,[3],inactive
same,outcome,[4],inactive
same,outcome,[5],inactive
same,outcome,[6],inactive
same,outcome,[7],inactive
same,outcome,[8],inactive
CCCN(CCC)C(=O)SCC,outcome,[1],inactive
same,outcome,[2],inactive
same,outcome,[3],inactive
same,outcome,[4],inactive
same,outcome,[5],inactive
same,outcome,[6],inactive
same,outcome,[7],inactive
same,outcome,[8],inactive
same,outcome,[10],inactive
C[C@]12CC[C@@H]3c4ccc(O)cc4C[C@@H](CCCCCCCCCS(=O)CCCC(F)(F)C(F)(F)F)[C@H]3[C@@H]1CC[C@@H]2O (some centres undefined),outcome,[9],inactive
same,outcome,[1],inactive
same,outcome,[2],inactive
same,outcome,[3],inactive
same,outcome,[4],inactive
same,outcome,[5],inactive
same,outcome,[6],inactive
same,outcome,[7],inactive
same,outcome,[8],inactive
same,outcome,[10],inactive
c1ccc2[nH]c(-c3cscn3)nc2c1,outcome,[9],inactive
same,outcome,[2],inactive
same,outcome,[3],inactive
same,outcome,[4],inactive
same,outcome,[5],inactive
same,outcome,[6],inactive
same,outcome,[7],inactive
same,outcome,[8],inactive
same,outcome,[10],inactive
CC(C)(c1ccc(O)cc1)c1ccc(O)cc1,outcome,[1],inactive
same,outcome,[2],inactive
same,outcome,[3],inactive
same,outcome,[4],inactive
same,outcome,[5],inactive
same,outcome,[6],inactive
same,outcome,[7],inactive
same,outcome,[8],inactive
Cc1nn(C)c(Oc2ccccc2)c1C=NOCc1ccc(C(=O)OC(C)(C)C)cc1,AC50,[1],0.109 µM (active)
same,AC50,[2],20 µM (active)
same,outcome,[3],inactive
same,AC50,[4],14.4 µM (active)
same,AC50,[5],6.16 µM (active)
same,AC50,[6],3.97 µM (active)
same,AC50,[7],9.81 µM (active)
same,outcome,[8],inactive
same,outcome,[10],inactive
C[C@]12C[C@H](O)[C@H]3[C@@H](CCC4=CC(=O)CC[C@@]43C)[C@@H]1CC[C@@H]2C(=O)CO,outcome,[1],inactive
same,outcome,[2],inactive
same,outcome,[3],inactive
same,outcome,[4],inactive
same,outcome,[5],inactive
same,outcome,[6],inactive
same,outcome,[7],inactive
same,outcome,[8],inactive
CCCCOC(=O)C(C)Oc1ccc(Oc2ccc(C(F)(F)F)cn2)cc1 (centres undefined),outcome,[1],inactive
same,outcome,[2],inactive
same,outcome,[3],inactive
same,outcome,[4],inactive
same,outcome,[5],inactive
same,outcome,[6],inactive
same,outcome,[7],inactive
same,outcome,[8],inactive
same,outcome,[10],inactive
O=C(c1ccc(O)cc1O)c1ccc(O)cc1O,outcome,[9],inactive
same,outcome,[1],inactive
same,outcome,[2],inactive
same,outcome,[3],inactive
same,outcome,[4],inactive
same,outcome,[5],inactive
same,outcome,[6],inactive
same,outcome,[7],inactive
same,outcome,[8],inactive
same,outcome,[10],inactive
S=C(S)NCCNC(=S)S.[Mn+2].[S-]C([S-])=NCCN=C([S-])[S-].[Zn+2],outcome,[1],inactive
same,outcome,[2],inactive
same,outcome,[3],inactive
same,outcome,[4],inactive
same,outcome,[5],inactive
same,AC50,[6],13.3 µM (active) [middle of 4 runs]
same,outcome,[6],inactive
same,outcome,[7],inactive
same,outcome,[8],inactive
same,outcome,[10],inactive
O=C(c1ccccc1)C1CCCCC1,outcome,[1],inactive
same,outcome,[2],inactive
same,outcome,[3],inactive
same,outcome,[4],inactive
same,outcome,[5],inactive
same,outcome,[6],inactive
same,outcome,[7],inactive
same,outcome,[8],inactive
same,outcome,[10],inactive
CCNc1nc(N)nc(Cl)n1,outcome,[1],inactive
same,outcome,[2],inactive
same,outcome,[3],inactive
same,outcome,[4],inactive
same,outcome,[5],inactive
same,outcome,[6],inactive
same,outcome,[7],inactive
same,outcome,[8],inactive
CC(C)(C)[C@@H](O)[C@@H](Cc1ccc(Cl)cc1)n1cncn1,outcome,[9],inactive
same,outcome,[1],inactive
same,outcome,[2],inactive
same,outcome,[3],inactive
same,outcome,[4],inactive
same,outcome,[5],inactive
same,AC50,[6],7.11 µM (active)
same,outcome,[7],inactive
same,outcome,[8],inactive
CCC(O)=C1C(=O)CC(C(=O)O)CC1=O (centres undefined),outcome,[1],inactive
same,outcome,[2],inactive
same,outcome,[3],inactive
same,outcome,[4],inactive
same,outcome,[5],inactive
same,outcome,[6],inactive
same,outcome,[7],inactive
same,outcome,[8],inactive
CCOC(=O)c1ccc(O)cc1,outcome,[1],inactive
same,outcome,[2],inactive
same,outcome,[3],inactive
same,outcome,[4],inactive
same,outcome,[5],inactive
same,outcome,[6],inactive
same,outcome,[7],inactive
same,outcome,[8],inactive
same,outcome,[10],inactive
C#C[C@]1(O)CC[C@H]2[C@@H]3CCC4=CC(=O)CC[C@@H]4[C@H]3CC[C@@]21CC,outcome,[1],inactive
same,outcome,[2],inactive
same,outcome,[3],inactive
same,outcome,[4],inactive
same,outcome,[5],inactive
same,AC50,[6],20 µM (active)
same,outcome,[7],inactive
same,outcome,[8],inactive
same,outcome,[10],inactive
CN(C)C(=O)Nc1ccc(Cl)c(Cl)c1,outcome,[9],inactive
same,outcome,[1],inactive
same,outcome,[2],inactive
same,outcome,[3],inactive
same,outcome,[4],inactive
same,outcome,[5],inactive
same,outcome,[6],inactive
same,outcome,[7],inactive
same,outcome,[8],inactive
CC(C)CCCCCCc1ccc(O)cc1,outcome,[1],inactive
same,AC50,[2],8.72 µM (active)
same,AC50,[3],26.7 µM (active)
same,AC50,[4],9.8 µM (active)
same,AC50,[5],7.07 µM (active)
same,AC50,[6],9.6 µM (active)
same,AC50,[7],8.35 µM (active)
same,AC50,[8],8.53 µM (active)
same,outcome,[10],inactive
COC(=O)c1cccc(C)c1S(=O)(=O)NC(=O)Nc1nc(OCC(F)(F)F)nc(N(C)C)n1,outcome,[1],inactive
same,outcome,[2],inactive
same,outcome,[3],inactive
same,outcome,[4],inactive
same,outcome,[5],inactive
same,outcome,[6],inactive
same,outcome,[7],inactive
same,outcome,[8],inactive
CCOC(=O)NCCOc1ccc(Oc2ccccc2)cc1,outcome,[1],inactive
same,AC50,[2],21.3 µM (active)
same,outcome,[3],inactive
same,AC50,[4],28.5 µM (active)
same,AC50,[5],18.7 µM (active)
same,AC50,[6],25.5 µM (active)
same,AC50,[7],15 µM (active)
same,outcome,[8],inactive
same,outcome,[10],inactive
COC(=O)c1ccccc1C(=O)O,outcome,[1],inactive
same,outcome,[2],inactive
same,outcome,[3],inactive
same,outcome,[4],inactive
same,outcome,[5],inactive
same,AC50,[6],9.98 µM (active)
same,outcome,[7],inactive
same,outcome,[8],inactive
CCC(C)OC(=O)N1CCCCC1CCO (centres undefined),outcome,[1],inactive
same,outcome,[2],inactive
same,AC50,[3],0.981 µM (active)
same,outcome,[3],inactive
same,outcome,[4],inactive
same,outcome,[5],inactive
same,outcome,[6],inactive
same,outcome,[7],inactive
same,outcome,[8],inactive
CCOC(=O)C(C)Oc1ccc(Oc2nc3ccc(Cl)cc3o2)cc1 (centres undefined),outcome,[9],inactive
same,outcome,[1],inactive
same,outcome,[2],inactive
same,outcome,[3],inactive
same,AC50,[4],20 µM (active)
same,outcome,[5],inactive
same,AC50,[6],20 µM (active)
same,outcome,[7],inactive
same,outcome,[8],inactive
same,outcome,[10],inactive
CCCN(CCC)c1c([N+](=O)[O-])cc(C(F)(F)F)c(N)c1[N+](=O)[O-],outcome,[1],inactive
same,AC50,[2],14.9 µM (active)
same,AC50,[3],31.3 µM (active)
same,AC50,[4],29.4 µM (active)
same,AC50,[5],29.7 µM (active)
same,AC50,[6],18.4 µM (active)
same,AC50,[7],32.9 µM (active)
same,AC50,[8],31.7 µM (active)
CCCOC(=O)c1ccc(C(=O)OCCC)nc1,outcome,[1],inactive
same,outcome,[2],inactive
same,outcome,[3],inactive
same,outcome,[4],inactive
same,outcome,[5],inactive
same,outcome,[6],inactive
same,outcome,[7],inactive
same,outcome,[8],inactive
CCOC(=O)COc1cc(-n2ncc(C(F)(F)F)c(C)c2=O)c(F)cc1Cl,outcome,[1],inactive
same,outcome,[2],inactive
same,outcome,[3],inactive
same,outcome,[4],inactive
same,outcome,[5],inactive
same,outcome,[6],inactive
same,outcome,[7],inactive
same,outcome,[8],inactive
same,outcome,[10],inactive
CCCCOC(=O)[C@@H](C)Oc1ccc(Oc2ccc(C(F)(F)F)cn2)cc1,outcome,[1],inactive
same,outcome,[2],inactive
same,outcome,[3],inactive
same,outcome,[4],inactive
same,outcome,[5],inactive
same,outcome,[6],inactive
same,outcome,[7],inactive
same,outcome,[8],inactive
